# Screening results (PubChem BioAssay)
# SW480 rerep – inducers of DNA re-replication in SW480 colon cancer cells. SW480 DNA re-replication, Hoechst DNA content imaging, 48 h. Potency, µM (doses to about 46.1 µM), for inactives: at the top dose re-replication activation, hits mostly activators. 340,000 compounds, 1.8% hits; further: potency means the concentration at half of the fitted maximal effect; % of control where 0% means no effect; nearly all actives have a fitted effect of over 55% in size
#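 Treated cells incubate 48 hr (37 C, 5% CO2), are stained 40 min with Hoechst, and nuclear fluorescence is enumerated; a rise in nuclei with high DNA signal marks re-replication.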
# MCF10A rereplic – induces DNA re-replication in MCF 10a normal breast cells; AID 624296; Potency, µM (doses to about 46.1 µM), inactives show at the top dose activity, positive = re-replication, usual class: activators; 350,000 compounds, 2.9% hits; MCF 10A DNA re-replication, Hoechst nuclear intensity, 48 h; further: potency means the concentration at half of the fitted maximal effect; % of control where 0% means no effect; nearly all actives have a fitted effect of over 50% in size
# IL-1B inflam inh – blocks inflammasome-driven IL-1 beta release; THP-1 LPS/ATP IL-1B secretion, AlphaLISA, 16 h; stronger effect = lower value; activity change, % at 57.5 µM; 360,000 compounds, 4.7% hits; in the data active means activity change below about -50%; inconclusive means mostly about -30% to -49%; further: on the % scale 0 is the no-effect control and ±100 the full control effect
#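 Secreted IL-1B measured by AlphaLISA bead assay after 16 h compound exposure of THP-1 cells; compounds (final up to 57.5 uM) added 1 h before LPS (250 ng/mL) and ATP (1.25 mM) stimulation; lower signal means less secretion.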
# KB-3-1 tox – kills parental KB-3-1 adenocarcinoma cells; 400,000 compounds, 1.4% hits; Potency, µM (titrated, usually from 46.1 µM), hits mostly cytotoxic; KB-3-1 viability, CellTiter-Glo ATP luminescence, 72 h; further: potency means the concentration at half of the fitted maximal effect; on the % scale 0 is the no-effect control and ±100 the full control effect; nearly all actives have a fitted effect of over 60% in size
#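 Cells are dispensed, compounds pinned in, plates held at 37 °C for 72 h, then CellTiter-Glo is added and luminescence read after 10 minutes. Cell line: parental KB-3-1 in phenol-red-free DMEM, 10% FBS.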
# KB-V1 MDR tox – kills drug-selected multidrug resistant KB-V1 cells; KB-V1 MDR cells viability, CellTiter-Glo, 72 h; Potency, µM (highest dose often 46.1 µM), hits mostly cytotoxic; 400,000 compounds, 3.4% hits; AID 1347076; further: potency means the concentration at half of the fitted maximal effect; on the % scale 0 is the no-effect control and ±100 the full control effect; nearly all actives have a fitted effect of over 60% in size
#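 Cytotoxicity toward P-gp-expressing KB-V1 cells was determined as loss of CellTiter-Glo luminescence after 72 h at 37 degrees C. Compounds were tested in quantitative HTS format across a concentration range, with curves fitted to normalized data.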
# Starred values were filed as active, the others as inactive; i = inactive; u = inconclusive; x = no result given; [ ] = remark or other dose. A selection: hits, their analogues and other compounds. The true share with any hit is near 9.9%. Unless noted, the call rests on the fitted dose curve; in most records, active means well fitted curve in the direction sought with a large enough effect; inconclusive means small, poorly fitted or top-dose-only effect, or another doubt; inactive means no such curve, though single readings can be large; an effect the other way counts as inactive or inconclusive.
SMILES,SW480 rerep,MCF10A rereplic,IL-1B inflam inh,KB-3-1 tox,KB-V1 MDR tox
NC1=NC(=O)/C(=C\c2cc([N+](=O)[O-])ccc2Cl)S1,0.46µM*,-1%,-5,i,i
O=C1C=C(c2cnc3ccccc3c2)C[C@@H](c2ccc3c(c2)OCO3)C1,-8%,u,u,i,i
CCCOc1ccc(C2C3=C(Nc4nc(N)[nH]c(=O)c42)c2ccccc2C3=O)cc1 (stereo not drawn),-13%,3%,-55*,u,i
S=C(NCCSCc1ccc(Cl)c(Cl)c1)Nc1ccccc1,u,26µM*,-25,i,i
O=C1C(Cc2ccccc2)Nc2ncnc(N3CCCCC3)c2N1Cc1ccc(Cl)cc1 (stereo not drawn),24%,u,-19,i,i
CNc1nc(SCc2ccccc2Cl)nc2c1CCCC2,0%[9.22 µM],18µM*,-18,i,u
CCCCCCCCN1C(=O)[C@H](CC(=O)NCCC(C)C)C[C@@]2(C(=O)OC)CCCCC=C12,x,x,-60*,i,u
O=C(NCCCNC(=O)c1cnccn1)c1ccc(Br)cc1,1%,5%,44,i,i
CC1CCC(C(C)C)C(OC(=O)Cn2c(-c3ccccc3)[n+](C)c3ccccc32)C1 (stereo not drawn),15µM*,18µM*,-103*,15µM*,i
O=C(CSc1nnc(-c2ccco2)n1Cc1ccccc1)c1ccccc1,8%,29%,-6,i,i
Cc1ccc(Oc2nccc(-c3ccc(Cl)cc3)n2)cc1,-5%,10%,-11,i,i
Oc1c(Br)cc(/C=N/Nc2nncc3ccccc23)cc1Br,1%,21µM*,-5,i,i
CCn1c(=O)c(=O)[nH]c2cc(C(=O)NC3CCCc4ccccc43)ccc21 (stereo not drawn),u,u,67,10µM*,i
COc1cccc(NC(=O)CN(C)C(=O)CSc2ccc3c(c2)OCCO3)c1,-2%,-1%,25,i,21µM*
CC(=O)Oc1ccc(C(=O)Nc2ccccc2NC(=O)c2ccc(OC(C)=O)cc2)cc1,-8%,8%,1,i,i
CCN(CC)c1ccc2nc3ccc(N)cc3[n+](-c3ccccc3)c2c1,u,u,-6,0.73µM*,u
CC1(C)Cc2c(C#N)c(N3CCN(C(=O)c4ccco4)CC3)nc(-c3ccco3)c2CS1,u,u,-4,i,5.8µM*
CC(=O)Nc1ccc(-c2nnc3n(Cc4ccc(C)cc4)c(=O)c4ccccc4n23)cc1,x,x,x,i,i
CCCCC1(CC(=O)OCC)C(=O)N(c2ccccc2)N(c2ccccc2)C1=O,17%,6%,0,i,4.6µM*
O=C(c1cc(-c2ccccc2)on1)N1CCN(C(=O)c2ccco2)CC1,1%,-8%,-4,i,i
S=C1NC(c2cccs2)=CC(c2ccc(Br)cc2)N1 (stereo not drawn),21µM*,u,u,i,u
O=[N+]([O-])c1cccc(-c2csc(N/N=C/c3cccc(O)c3)n2)c1,u,u,-168*,u,u
Cc1ccc(S(=O)(=O)/N=C(\N)Nc2nc(C)c3ccc(C)cc3n2)cc1,10%,-5%,-21,i,i
COc1ccccc1CCNC(=O)C(=O)NCC1OCCN1S(=O)(=O)c1ccc(Br)cc1 (stereo not drawn),7%,u,8,i,i
Oc1ccc(Nc2nc(Cl)nc(NCc3ccco3)n2)cc1,u,u,-109*,i,i
SMILES,SW480 rerep,MCF10A rereplic,IL-1B inflam inh,KB-3-1 tox,KB-V1 MDR tox
CN(C)c1ccc(NC(=O)CSC2=Nc3ccccc3C3=NC(CC(=O)NCc4ccccc4)C(=O)N23)cc1 (stereo not drawn),x,x,x,i,i
COc1ccc(NC(=O)N2CCC(c3nc(-c4cccs4)no3)CC2)cc1,-10%,9%,0,i,6.5µM*
O=C(COn1nnc2ccccc21)N1CCN(Cc2ccccc2)CC1,-24%,0%,10,i,i
O=C(O)CC1(CC(=O)Nc2ccc(F)c(Cl)c2)CCCCC1,u,-11%,12,i,i
CC(OC(=O)C1=Cc2ccccc2OC1)C(=O)NCC1CCCO1 (stereo not drawn),0%,21µM*,2,i,i
COc1cc(CN(C(=O)COc2ccc(Cl)c(C)c2)c2ccccn2)cc(OC)c1OC,x,x,x,i,i
Cc1ccc(NC(=O)CN2CCN(C(=O)c3ccco3)CC2)cc1S(=O)(=O)N(C)C,0%,6%,16,i,u
COc1ccc(C(=O)NCC(c2ccco2)S(=O)(=O)c2cccs2)cc1 (stereo not drawn),x,x,x,i,i
COCCn1c(SCC(=O)NC2CC2)nnc1-c1ccc(Cl)cc1,0%,11%,3,i,i
O=C(CCCOc1ccc(Cl)cc1Cl)N1CCc2ccccc2C1,2.6µM*,3.3µM*,-6,i,u
CN1CCN(C(=S)SCc2nc(N)nc(Nc3ccc(F)cc3)n2)CC1,-6%,-1%,-24,i,i
COc1ccc2nc3c(cc2c1)c(NC(=O)c1cccs1)nn3CC(C)C,16%,u,-51*,u,u
CCCCNc1cc(=O)oc2ccccc12,2%,0%,0,i,i
COc1cc([N+](=O)[O-])cc(/C=N/NC(=O)C(C)Nc2ccccc2C)c1O (stereo not drawn),u,1.6µM*,1,u,12µM*
COc1ccc(S(=O)(=O)N2CCC(NC(=O)OCc3c(Cl)cccc3Cl)CC2)cc1,5%,u,-3,i,8.2µM*
CCOc1cc(C(=O)NCc2ccc3c(c2)CCN3C(=O)c2ccc(F)cc2)cc(OCC)c1OCC,x,x,x,i,i
O=C(Cc1c(F)cccc1Cl)N1CCN(S(=O)(=O)c2cccc(F)c2)CC1,-5%,5%,-5,i,u
Cc1ccc(C(=O)NC(=C(Cl)Cl)S(=O)(=O)c2ccc(C)cc2)cc1,u,13µM*,-104*,i,i
CC1CC(C)CN(c2nc3c(c(=O)[nH]c(=O)n3C)n2CCCSc2nc3ccccc3s2)C1 (stereo not drawn),-7%,-2%,7,i,4.1µM*
Cc1cc(/C=C2/C(=N)N3C(=NC2=O)SN=C3S(C)(=O)=O)c(C)n1-c1ccc(F)cc1,-3%,21µM*,23,i,i
O=C(NCCc1ccccc1)C(=O)NCC1CCCN1S(=O)(=O)c1ccccc1 (stereo not drawn),18µM*,23µM*,0,u,12µM*
